As a reminder, the AC50 is the concentration giving half of the maximal activity seen.

Calls of active or inactive are those of the source. Rule for the calls: active = hit-call score of the fitted dose curve at least 0.9, where 1 is the maximum; inactive = score below 0.9.

Read-out in this assay: urokinase plasminogen activator (uPA), PLAU (gene 5328)
In words: BSK_BE3C_uPA: BioMAP Diversity Plus: BE3C Assay for urokinase plasminogen activator (uPA) Biomarker Activity (AID 2283038).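 For outcome: uPA read one day after compound addition.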 The note with it: primary human bronchial epithelial cells; actives raise or lower the signal. On the procedure: BSK_BE3C is a cell-based, multiplexed-readout assay that uses bronchial epithelial cell, a human lung primary cell, with measurements taken at 24 hours after chemical dosing in a 96-well plate.BSK_BE3CA is an assay component measured in the BSK_BE3C assay. It measures uPA antibody related to regulation of gene expression using ELISA technology.Data from the assay component BSK_BE3CA was analyzed into 1 assay endpoint. This assay endpoint, BSK_BE3CA, was analyzed with bidirectional fitting relative to DMSO as the negative control and baseline of activity. Using a type of binding reporter, gain or loss-of-signal activity can be used to understand changes in the signaling as they relate to the gene PLAU. Furthermore, this assay endpoint can be referred to as a primary readout, because this assay has produced multiple assay endpoints where this one serves a signaling function. To generalize the intended target to other relatable targets, this assay endpoint is annotated to the protease intended target family, where the subfamily is serine protease.
The levels of cell surface (or secreted, indicated by the prefix "s") biomarker endpoints were measured by ELISA. Overt cytotoxicity to cells in confluent adherent cultures (all systems other than the BT system) was assessed by measuring total protein levels using sulforhodamine B (SRB) staining in parallel cultures at the time of biomarker measurements, indicated as SRB endpoints. For proliferation assays for adherent cell types, individual cell types are cultured at sub-confluence and relative cell numbers quantified by SRB staining at time points optimized for each system (48 h: 3C and CASM3C systems; 72 h: BT and HDF3CGF systems; 96 h: SAg system). SRB was performed by staining cells with 0.1% SRB after fixation with 10% TCA and reading wells at 560 nm.Viability and proliferation of PBMC (T cells) was quantified by Alamar Blue reduction for the SAg and BT systems. For PBMC viability (referred to as PBMC Cytotoxicity within the assay endpoint names), cells were plated (75,000/well in a 96-well plate) and then chemical samples added for 1 h before addition of activators, SEB and TSST-1 (20 ng/mL final concentration each). Cells were incubated for 90 h. Then, Alamar Blue (20 uL/well) (Invitrogen, Cat DAL1100) was added for 6 h, and the plates were read with a fluorescence microplate reader at 546/580 nm (excitation/emission). For PBMC proliferation, cells were plated and activated as above but incubated for only 16 h prior to addition of Alamar Blue. Plates were read after 6 h.
For `C=CCc1cc(S(=O)(=O)c2ccc(O)c(CC=C)c2)ccc1O`, the AC50 was 23.5 µM (active). With `CCCCCCCC1CCC(=O)O1` (stereo not given), the outcome was inactive. For `NC(=O)NN=Cc1ccc([N+](=O)[O-])o1`, the AC50 was 7.99 µM (active).

Consider `OC(CCl)CCl`, for which the result was inactive. For the molecule `CCCCOC(=O)c1ccccc1`, the outcome was inactive.

Regarding `OCCNCCO`, the outcome was inactive. For `O=C(O)[C@H](O)[C@@H](O)C(=O)O`, the result was inactive. With `O=S(=O)(O)c1ccc(N=Nc2c(O)ccc3cc(S(=O)(=O)O)ccc23)cc1`, the outcome was inactive. In the case of `Cn1cc[nH]c1=S`, the outcome was inactive.

Regarding `O=S1(=O)CCCO1`, the result was inactive. On to `c1ccc2c(c1)-c1cccc3c1c-2cc1ccccc13`, for which the result was inactive. For the molecule `CCCCCCCCCCCCCCO`, the outcome was inactive.

For the molecule `COc1cc2c(c(OC)c1OC)-c1ccc(OC)c(=O)cc1[C@@H](NC(C)=O)CC2`, the result was inactive. `OCCC(F)(F)C(F)(F)C(F)(F)C(F)(F)F`: the result was inactive.

Turning to `O=c1[nH]cnc2c1ncn2[C@H]1CC[C@@H](CO)O1`, the outcome was inactive. Consider `NC(=O)N1c2ccccc2C=Cc2ccccc21`, for which the result was inactive. As to `C[C@]12C=CC(=O)C=C1CC[C@H]1[C@@H]3C[C@@H](O)[C@](O)(C(=O)CO)[C@@]3(C)C[C@H](O)[C@@]12F`, the outcome was inactive.

Consider `Cc1nccn1-c1ccc(Sc2cccc(C3(C(N)=O)CCOCC3)c2)cc1`, for which the AC50 was 14.3 µM (active). On to `CCOc1ccc2[nH]cc(C(=O)NCc3ccccc3)c(=O)c2n1`, for which the result was inactive.

As for `CCc1cccc(CC)c1N`, the outcome was inactive.

Take `CCCCCCCCCCCCCCCCOS(=O)(=O)O`: the AC50 is 15.7 µM (active). Regarding `OC(Cn1cncn1)(Cn1cncn1)c1ccc(F)cc1F`, the outcome was inactive.

On to `CCc1ccc(O)c(C(C)(C)C)c1`, for which the outcome was inactive.

As to `CCCCCCCCCC`, the outcome was inactive.

`OCc1c[nH]c2ccccc12`: the result was inactive. For the molecule `OC[C@H]1O[C@@](CO)(O[C@H]2O[C@H](CO)[C@@H](O)[C@H](O)[C@H]2O)[C@@H](O)[C@@H]1O`, the outcome was inactive.

For the molecule `CCN(CC)C(=S)SSC(=S)N(CC)CC`, the AC50 is 18.7 µM (active).

For `OC(O)(C(F)C(O)(O)C(F)(F)F)C(F)(F)F`, the result was inactive.

In the case of `FC(F)C(F)(F)COCC1CO1` (stereo not given), the result was inactive. As for `O=C1CN(N=Cc2ccc([N+](=O)[O-])o2)C(=O)N1`, the outcome was inactive. On to `COc1cc(C(C)C)c2c(c1)S(=O)(=O)N(COc1cc(=O)n3cccc(OCCN4CCCCC4)c3n1)C2=O`, for which the AC50 is 8.13 µM (active). Take `CCCCCCOC(=O)CC(CC(=O)OCCCCCC)(OC(=O)CCC)C(=O)OCCCCCC`: the outcome was inactive.

For `Cn1c(=O)c2[nH]cnc2n(C)c1=O`, the outcome was inactive. Take `Nc1ccn([C@@H]2O[C@H](CO)[C@@H](O)[C@@H]2O)c(=O)n1`: the outcome was inactive. Regarding `C[Si](C)(C)C(F)(F)C(F)(F)C(F)(F)F`, the outcome was inactive. On the same count and under the same terms, in the case of `CC1(C)C(=O)N(Cl)C(=O)N1Cl` it was “inactive”; in that of `C=CN1CCCC1=O`, “inactive”; in that of `Cc1ccc(S(=O)(=O)NC(=O)NN2CCCCCC2)cc1`, “inactive”.

Consider `CC(C)C(=O)Nc1ccc([N+](=O)[O-])c(C(F)(F)F)c1`, for which the result was inactive. On the same count and under the same terms, in the case of `OCc1ccccc1` it was “inactive”.

The values are drawn from PubChem BioAssay (EPA / NIEHS).
